Most compounds without a hit are left out; they make up all but 14% or so of the library.
USP30 block = inhibitors of human USP30 deubiquitinase; inhibition, % at 25 µM; purified USP30, Ub-rhodamine cleavage fluorescence; Ubiquitin carboxyl-terminal hydrolase 30 (Homo sapiens), Q70CQ3; actives 5.3% (n = 47,000)
USP10 inh = inhibitors of human USP10 deubiquitinase. actives 1.1% (n = 47,000). AID 1645856, 2021. Ubiquitin carboxyl-terminal hydrolase 10 (Homo sapiens), Q14694. purified USP10, Ub-rhodamine fluorescence, 60 min. inhibition, % at 20 µM
USP8 block = inhibitors of human USP8 deubiquitinase | Ubiquitin carboxyl-terminal hydrolase 8 (Homo sapiens), P40818 | purified USP8, Ub-rhodamine cleavage fluorescence, 30 min | inhibition, % at 20 µM | actives 4.2% (n = 47,000) | AID 1645853, 2021
USP28 block = inhibitors of human USP28 deubiquitinase; Ubiquitin carboxyl-terminal hydrolase 28 (Homo sapiens), Q96RU2; purified USP28, Ub-rhodamine cleavage fluorescence, 30 min; inhibition, % at 25 µM; actives 3% (n = 47,000); AID 1645857, 2021
USP17 inh = inhibitors of human USP17 deubiquitinase; Ubiquitin carboxyl-terminal hydrolase 17-like protein 5 (Homo sapiens), A8MUK1; purified USP17, Ub-rhodamine cleavage fluorescence, 3 h; inhibition, % at 50 µM; actives 6.5% (n = 47,000); AID 1645855, 2021
Starred values were filed as active, the others as inactive; i = inactive; . = no result shown. Cut-off read from the data, not from the text of the source: active = inhibition above about 30%; inactive = the rest.

SMILES	USP30 block	USP10 inh	USP8 block	USP28 block	USP17 inh
O=C(O)[C@@H]1Cc2ccccc2CN1C(=O)CSc1c(Cl)cccc1Cl	-9	1	4	-11	0
O=C(NCc1ccccc1)C1CCN(c2cncnc2N2CCOCC2)CC1	29	-1	16	12	7
CC(C)CC(=O)N1CCCC1c1nnc(C(=O)Nc2cccc(F)c2)s1 (centres undefined)	-1	0	-44	4	-27
COc1ccc(NS(=O)(=O)/C=C/c2ccc(OC)c(OC)c2)cc1	14	0	16	6	-2
O=C(Cc1ccc(-n2c(=O)c3ccccc3n(Cc3cccc([N+](=O)[O-])c3)c2=O)cc1)NC1CCCC1	21	36*	26	14	23
COc1ccc(C(=O)NC(c2ccccc2)c2cccnc2)cc1 (centres undefined)	-7	-1	-91	2	-15
Cc1ccccc1CNC(=O)C1CCCN(S(=O)(=O)N2CCCCCC2)C1 (centres undefined)	39*	-3	-14	0	-5
Cc1nc(N2CCN(CC(=O)N3CCCCC3)CC2)[nH]c(=O)c1C	0	-1	-4	-8	-7
CCCc1nnc(NC(=O)c2cc(-c3ccccc3O)n[nH]2)s1	-4	54*	1	7	8
O=c1[nH]c(C2CCN(S(=O)(=O)c3ccc(S(=O)(=O)NC4CCCCC4)cc3)CC2)nc2c1nnn2Cc1ccc(F)cc1	40*	36*	36*	44*	47*
COc1ccc(C2CC(=O)Nc3ccc4ccccc4c32)cc1OC (centres undefined)	7	4	-4	3	1
Cc1cccc(CSc2nc(-c3ccco3)nc3c2c(=O)n(C)c(=O)n3C)c1	10	2	-3	-7	0
COc1ccc(C(C)NC(=O)c2cc(NC(C)=O)cc3nc(C)ccc23)cc1 (centres undefined)	-73	-6	58*	-9	17
CCN1CCN(c2ccc(C(=O)OC)cc2NC(=O)/C=C/c2cc(Br)ccc2OC)CC1	-4	2	14	4	4
Cc1c(Cl)cccc1NC(=O)Cn1c(=O)c2ccccc2n2nncc12	-109	-3	-6	-31	50*
Cc1ccc(Cl)cc1NC(=O)Cn1c(=O)n(CCC(=O)NC2CCCC2)c(=O)c2ccccc21	41*	3	22	15	23
CC1CCN(C(=O)c2cn(C)c3c(=O)n(Cc4ccccc4)c(=O)[nH]c23)CC1	-41	-6	-17	-18	-21
Cc1ccc(-n2ccn3c(CCC(=O)NCc4ccco4)nnc3c2=O)cc1C	14	-1	-34	8	6
Cc1c(C)n(-c2ccccc2)c2ncn(CC(=O)NCc3cccc(F)c3)c(=O)c12	34*	27	45*	-1	13
c1ccc(-c2nc(N3CCCCCC3)c3sccc3n2)cc1	0	7	0	29	-2
Cn1c(CN2CCCCCC2)nc2cc(NC(=O)c3ccccc3)ccc21	-67	-1	20	0	51*
CCc1nnc(C(=O)Nc2ccc(C(=O)NCc3ccc(OC(C)C)cc3)cc2)s1	5	38*	-31	10	1
Cc1nc(C)n(CC(=O)N2C[C@@H](c3ccccc3F)[C@@]3(CCCC(=O)N3)C2)n1	0	-1	-3	-6	-5
COc1ccccc1-c1cnn2c1NC(=O)CC2C(=O)Nc1ccc(C)cc1C (centres undefined)	4	-1	-14	-10	-5
O=C(Nc1ccc2c(c1)OCCO2)c1cnc(N2CCOCC2)nc1	-7	1	-4	42*	-9
SMILES	USP30 block	USP10 inh	USP8 block	USP28 block	USP17 inh
Cc1ccc(NS(=O)(=O)c2cc3c4c(c2)CC(=O)N4CCC3)cc1C	13	-1	19	10	4
CC(C)NS(=O)(=O)c1ccc(CCC(=O)Nc2ccc3c(c2)OCCO3)cc1	0	1	-6	82*	2
NC(=O)c1ccccc1NC(=O)COc1ccc2c(c1)oc(=O)c1ccccc12	-1	15	55*	-16	-4
CC1O[C@@H](n2ccc(NC(=O)c3ccc(NC(=O)[C@@](C)(N)CO)cc3)nc2=O)CC(O)[C@H]1O[C@@H]1OC(C)[C@@H](N(C)C)C(O)C1O (some centres undefined)	3	3	0	5	2
Cc1cc(CC2COCCN(C(=O)c3ccc4n[nH]nc4c3)C2)ncn1 (centres undefined)	6	0	-1	3	3
Cc1c(Cl)cccc1NC(=O)CN1c2ccccc2S(=O)(=O)c2ccccc21	.	-1	-10	.	-21
Cc1cccc(NS(=O)(=O)c2ccc3nncn3c2)c1	3	-1	-27	0	-2
CCOc1ccc(NC(=O)Cn2c(=O)n(CCCCCC(=O)NCc3ccc(F)cc3)c(=O)c3sccc32)cc1	49*	51*	69*	21	43*
O=c1[nH]c2ccc(S(=O)(=O)N3CCN(Cc4ccccc4)CC3)cc2[nH]1	-17	-2	7	17	-12
Cc1ccc(-c2ncc(C(=O)Nc3ccc(F)cc3)c(-c3ccncc3)n2)cc1	-226	-8	48*	-107	-58
O=C(Nc1ccc(F)c(F)c1)c1cnc(N2CCOCC2)nc1	3	-1	9	11	7
CCCCCC1OC(=O)c2c(C)cccc2Oc2ccc(O)c(CO)c2/C=C/C1O (centres undefined)	19	12	12	47*	23
COc1ccccc1-c1nc(-c2cn(-c3ccc(C)cc3)nn2)no1	11	2	4	1	62*
O=S1(=O)NC(=NCCc2ccc(Cl)cc2Cl)c2ccccc21	22	7	19	5	58*
Cc1nc(Nc2cc(C)[nH]n2)cc(C2CCCN2C(=O)C2CCCCN2)n1 (centres undefined)	-9	0	0	-3	-19
Cc1ccc(-n2ccn3c(CCC(=O)NCc4ccc(F)cc4)nnc3c2=O)cc1C	27	10	67*	14	-1
CCOc1cccc(-c2noc(-c3nn(-c4ccccc4)ccc3=O)n2)c1	93*	24	93*	70*	52*
O=C(CCc1ccccc1)Nc1ccc2c(c1)nc1n2CCN(C2CCCC2)C1	-132	-4	31*	-9	25
CCOc1ccc(NC2CCCCNC2=O)cc1 (centres undefined)	4	1	4	5	17
CC1Cc2ccccc2N1S(=O)(=O)c1cccc(C(=O)NCc2ccc(Cl)cc2Cl)c1 (centres undefined)	-112	-9	3	-14	10
O=C1CCCC[C@@H]2[C@H](CCN2Cc2ccc3ncccc3c2)N1Cc1ccccc1F	-65	-2	47*	-23	8
COc1ccc(Cl)cc1NC(=O)CN1C(=O)CC(c2ccco2)Sc2ccccc21 (centres undefined)	-30	4	12	13	-9
